Here are results for 17 molecules from PubChem BioAssay.

A short description of assay [1]: compounds binding Alexa647 anti-His antibody – biochemical, small-molecule microarray, 635 nm fluorescence, artefact control for SMM control protein annotation, primary screen (AID 1128).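 Note: score merges feature fluorescence with signal-to-noise for each printed compound spot.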 The conditions noted are these: higher = more signal.
Assay [2] concerns Human papillomavirus type 1a E7 protein (residues 1-88). Briefly: HPV1a E7 small-molecule binders, primary screen, biochemical, small-molecule microarray, residues 1-88, 635 nm (AID 1129). The conditions noted are these: small-molecule microarray binding, fluorescence 635 nm; higher = more signal.
Assay [3] deals with Focal adhesion kinase 1 (Homo sapiens) (UniProt Q05397). Briefly: PTK2 protein binding on printed compound slides – biochemical, small-molecule microarray, 635/667 nm fluorescence, BSA, DTT, primary screen (AID 1130).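 Note: composite of spot emission at 667 nm and signal to noise over triplicate slides.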 Conditions: 635 nm fluorescence, higher = more signal.
Focal adhesion kinase 1 (Homo sapiens), sequence (Q05397 whole entry, looked up): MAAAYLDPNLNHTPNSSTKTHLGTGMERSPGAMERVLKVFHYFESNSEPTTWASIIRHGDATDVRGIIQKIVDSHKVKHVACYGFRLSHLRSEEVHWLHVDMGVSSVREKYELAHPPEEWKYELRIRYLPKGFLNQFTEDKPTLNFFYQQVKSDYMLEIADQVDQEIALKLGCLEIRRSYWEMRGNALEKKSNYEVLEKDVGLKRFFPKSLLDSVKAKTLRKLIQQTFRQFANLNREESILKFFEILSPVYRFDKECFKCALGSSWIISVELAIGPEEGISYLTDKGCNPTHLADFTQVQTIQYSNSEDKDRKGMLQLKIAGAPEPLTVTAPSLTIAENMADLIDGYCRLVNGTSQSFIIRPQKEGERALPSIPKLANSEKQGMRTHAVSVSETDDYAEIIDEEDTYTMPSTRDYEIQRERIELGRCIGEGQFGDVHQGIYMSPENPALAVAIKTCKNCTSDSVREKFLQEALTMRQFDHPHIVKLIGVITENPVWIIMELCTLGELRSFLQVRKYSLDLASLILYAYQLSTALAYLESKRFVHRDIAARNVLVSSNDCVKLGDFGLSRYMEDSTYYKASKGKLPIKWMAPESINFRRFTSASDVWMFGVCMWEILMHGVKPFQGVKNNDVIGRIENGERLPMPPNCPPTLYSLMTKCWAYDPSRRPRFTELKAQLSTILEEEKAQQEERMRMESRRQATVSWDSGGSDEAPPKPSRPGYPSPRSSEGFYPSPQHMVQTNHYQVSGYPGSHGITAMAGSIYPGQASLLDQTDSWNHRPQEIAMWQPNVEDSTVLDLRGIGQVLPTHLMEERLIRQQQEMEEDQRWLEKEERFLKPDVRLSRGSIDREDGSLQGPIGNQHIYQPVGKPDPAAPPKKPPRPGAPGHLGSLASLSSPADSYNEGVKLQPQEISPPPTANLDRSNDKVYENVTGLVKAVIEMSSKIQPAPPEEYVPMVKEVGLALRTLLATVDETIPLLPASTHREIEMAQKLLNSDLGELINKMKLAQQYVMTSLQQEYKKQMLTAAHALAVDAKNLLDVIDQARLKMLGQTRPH
The subject of assay [4] is Fibrinogen (Alexa647-labelled). Briefly: Alexa647-fibrinogen binding to printed small molecules – biochemical, small-molecule microarray, 635/667 nm fluorescence, artefact control for SMM control-protein annotation, profiling panel (AID 1131).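 Note: z-score merges 667 nm fluorescence with per-spot signal-to-noise over triplicate slides.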 The conditions noted are these: fibrinogen-A647 binding fluorescence, higher = more signal.
Assay [5] concerns the target Follistatin (Homo sapiens) (UniProt P19883). Briefly: FST protein binding to printed compounds – biochemical, small-molecule microarray, 635/667 nm fluorescence, primary screen (AID 1132). Conditions: 635 nm fluorescence, higher = more signal.
Assay [6] deals with Fibroblast growth factor 2 (Homo sapiens) (UniProt P09038). Briefly: basic fibroblast growth factor binding to printed compounds – biochemical, small-molecule microarray, 635/667 nm fluorescence, primary screen (AID 1133). The conditions noted are these: FGF2, fluorescence 635/667, higher = more signal.
Fibroblast growth factor 2 (Homo sapiens), sequence (P09038 whole entry, looked up): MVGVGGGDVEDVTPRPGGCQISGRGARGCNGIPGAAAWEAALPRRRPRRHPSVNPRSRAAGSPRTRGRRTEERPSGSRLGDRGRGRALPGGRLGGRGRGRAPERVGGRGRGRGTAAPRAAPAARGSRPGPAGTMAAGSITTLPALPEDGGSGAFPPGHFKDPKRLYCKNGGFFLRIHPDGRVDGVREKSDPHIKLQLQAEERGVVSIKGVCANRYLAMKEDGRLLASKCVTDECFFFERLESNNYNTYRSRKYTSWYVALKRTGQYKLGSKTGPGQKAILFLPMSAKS
Assay [7] can be described thus: JC-1 mitochondrial potential readout, lung cancer cells – cell-based, A549, JC-1 fluorescence, basal, 24 h, 100 nL, profiling panel (AID 1138).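 Note: A549 lung adenocarcinoma cells under basal conditions with no added stimulus; test concentration not given here.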 The conditions noted are these: higher = more signal.
For a further assay, the system named is Lefty1. Briefly: Lefty1 protein binding to printed compounds – biochemical, small-molecule microarray, 635/667 nm fluorescence, primary screen (AID 1139). Conditions: fluorescence 635/667, higher = more signal.
For assay [8], the system named is wheat germ agglutinin (Triticum aestivum), Alexa647-labelled. Briefly: Alexa647-WGA lectin binding to printed small molecules – biochemical, small-molecule microarray, 635/667 nm fluorescence, artefact control for SMM control-protein annotation, profiling panel (AID 1140).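 Note: score merges 667 nm feature emission with signal to noise over triplicate slides.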 Conditions: WGA-A647 binding, 635 nm fluorescence, higher = more signal.
Assay [9] has as its target Luciferin 4-monooxygenase (Photinus pyralis) (UniProt P08659). Briefly: inhibition of purified Photinus pyralis luciferase – biochemical, luminescence, purified enzyme, 2006 set, primary screen (AID 1141).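 Note: cell-free assay with purified firefly luciferase at 100 ng per well in PBS; test concentration not given here.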 Conditions: purified firefly luciferase, SteadyGlo luminescence, 30 min; higher = more signal, called active from +8 up or from −8 down.

The source made the active and inactive calls.

Follistatin (Homo sapiens), sequence (P19883 whole entry, looked up): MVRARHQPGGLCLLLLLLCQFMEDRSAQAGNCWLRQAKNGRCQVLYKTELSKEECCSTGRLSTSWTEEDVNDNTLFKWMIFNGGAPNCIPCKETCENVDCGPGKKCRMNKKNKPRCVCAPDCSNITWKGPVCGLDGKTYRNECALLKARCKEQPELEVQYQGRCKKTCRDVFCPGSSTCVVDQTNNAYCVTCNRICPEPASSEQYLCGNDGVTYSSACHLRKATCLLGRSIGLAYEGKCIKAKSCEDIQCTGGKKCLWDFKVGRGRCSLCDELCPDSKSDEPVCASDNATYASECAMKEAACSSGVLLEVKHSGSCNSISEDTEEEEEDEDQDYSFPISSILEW
Luciferin 4-monooxygenase (Photinus pyralis), sequence (P08659 whole entry, looked up): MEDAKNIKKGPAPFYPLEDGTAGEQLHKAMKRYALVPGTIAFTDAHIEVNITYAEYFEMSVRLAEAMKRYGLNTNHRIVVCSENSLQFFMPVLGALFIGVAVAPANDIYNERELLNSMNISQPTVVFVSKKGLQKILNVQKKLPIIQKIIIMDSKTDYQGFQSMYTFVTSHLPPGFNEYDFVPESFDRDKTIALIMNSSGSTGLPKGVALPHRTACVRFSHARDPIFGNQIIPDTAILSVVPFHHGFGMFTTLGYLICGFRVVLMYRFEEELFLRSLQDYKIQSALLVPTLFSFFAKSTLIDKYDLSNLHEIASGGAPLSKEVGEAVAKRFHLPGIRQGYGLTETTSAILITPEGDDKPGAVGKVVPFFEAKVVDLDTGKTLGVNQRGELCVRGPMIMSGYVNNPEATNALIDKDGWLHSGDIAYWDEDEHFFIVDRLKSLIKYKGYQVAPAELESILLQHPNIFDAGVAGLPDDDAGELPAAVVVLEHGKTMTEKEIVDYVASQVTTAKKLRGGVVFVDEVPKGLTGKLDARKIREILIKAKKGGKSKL

With `O=C1[C@H]2CCn3c(=O)n(-c4ccccc4)c(=O)n3[C@H]2[C@H](O)[C@@H]2O[C@H]12`, the composite z-score was -0.0114 in assay [1]; 0.301 in [2]; -0.339 in assay [3]; 0.418 in [4]; -0.0705 in assay [5]; 0.127 in [6]. The values for the composite z-score (in the assay on Lefty1; in [8]) were 0.278 and 0.465, respectively. In addition, the z-score in assay [7] is 0.718; in [9], 0.0786 (inactive).

With `CC(C)=NOC(C)CN1CCCc2nc(C)c(C)cc21` (stereo not given), the composite z-score in assay [1] was -0.0115; in [2], 0.964; in assay [3], 0.232; in [4] it was 0.484; in assay [5], 0.724; in assay [6], 0.753. For the same molecule, the composite z-score came out at 0.947 in the assay on Lefty1 and 0.323 in assay [8]. Moreover, the z-score in [7] was 0.354; in [9], 0.57 (inactive).

Take `COc1ccc(COC(=O)NN=C2C[C@@H](O)[C@@H](O)[C@@H]3[C@@H]4C(=O)N([C@@H](C)c5ccccc5)C(=O)[C@@H]4CC[C@H]23)cc1`: the composite z-score in [1] was -0.485; in [2], -0.521; in [3], -0.393; in assay [4], -0.137; in assay [5] it was -0.528; in [6] it was -0.509. The composite z-score in the assay with Lefty1 is -0.794; in [8] it was 0.271. For the same molecule, the z-score in assay [7] was -0.419; in [9], 0.779 (inactive).

Regarding `CC1(C)O[C@H]2O[C@H]([C@H](O)CON=C3[C@H]4CCn5c(=O)n(-c6ccccc6)c(=O)n5[C@H]4[C@H](O)[C@@H]4O[C@H]34)[C@H](O)[C@H]2O1`, the composite z-score in assay [1] was 0.455; in assay [2] it was -0.282; in [3] it was -0.282; in assay [4] it was 0.0946; in assay [5], 0.154; in [6] it was 0.947. Further, the composite z-score is 0.222 in the assay on Lefty1 and 0.0136 in assay [8]. The z-score in assay [7] was -0.994; in assay [9] it was 0.0158 (inactive).

Turning to `O=C(NN=C1C[C@@H](O)[C@@H](O)[C@@H]2[C@@H]3C(=O)N(c4ccc(F)cc4F)C(=O)[C@@H]3CC[C@H]12)OCc1ccccc1`, the composite z-score came to 0.746 in [1]; 0.76 in assay [2]; 0.0097 in assay [3]; 0.501 in assay [4]; 0.28 in assay [5]; 0.0684 in assay [6]. In addition, the composite z-score came out at 0.331 in the assay with Lefty1 and 0.114 in assay [8]. In addition, the z-score was -0.63 in assay [7] and 0.934 (inactive) in assay [9].

In the case of `CCc1cc2c(nc1CC)CCN(CCC(C)=NOC[C@@H](C)[C@H](OCc1ccccc1)C(C)C)C2`, the composite z-score in assay [1] is 2.64; in assay [2], -0.684; in [3] it was -0.846; in [4], -1.69; in assay [5] it was -0.862; in assay [6] it was -1.39. The composite z-score in the assay on Lefty1 is -0.465; in assay [8] it was -0.323. Besides, the z-score is 0.874 in assay [7] and -1.77 (inactive) in assay [9].

For the molecule `C[C@H]1C=CCC(=O)OC[C@H](C)C(=O)N2CCC[C@H]2C(=O)OC1`, the composite z-score in assay [1] was -0.637; in [2], -1.44; in [3] it was -0.943; in assay [4], -1.09; in assay [5], 1.43; in assay [6], 2.01. Further, the composite z-score is 1.61 in the assay on Lefty1 and -1.18 in assay [8]. The z-score in assay [7] is -0.823; in assay [9] it was 1.32 (inactive).

With `CCOC(=O)[C@H](CC(C)C)NC(=O)CCC1CC(OC(=O)NCc2ccc3c(c2)OCO3)CC2(CCCC(COC(=O)NCCc3ccccc3OC)O2)O1` (stereo not given in full), the composite z-score in assay [1] came out at 0.746; in assay [2], 1.13; in assay [3] it was 0.283; in [4] it was 0.669; in assay [5] it was 0.826; in [6], 1.15. Further, the values for the composite z-score (in the assay with Lefty1; in [8]) were 0.787 and 0.196, respectively. Also, the z-score in assay [7] was -0.717; in [9], 0.867 (inactive).

Take `CCOC(=O)CCN1C(=O)[C@H]2[C@H]3[C@H](O)[C@H](O)CC(=NO[C@@H]4O[C@H](CO)[C@@H](O)[C@H](O)[C@H]4O)[C@@H]3CC[C@H]2C1=O`: the composite z-score in [1] is 0.818; in assay [2] it was 1.12; in assay [3], 0.118; in assay [4], 0.854; in assay [5], 1.22; in assay [6] it was 1.22. Moreover, the composite z-score turned out to be 1.4 in the assay with Lefty1 and 0.829 in [8]. The figures for the z-score in [7] and in [9] were -0.102 and -0.115 (inactive), respectively.

Consider `CC(C)=CCCC(C)=CCON=C1C[C@@H](O)[C@@H](O)[C@@H]2[C@@H]3C(=O)N(Cc4ccc5c(c4)OCO5)C(=O)[C@@H]3CC[C@H]12`, for which the composite z-score in [1] is 0.364; in [2], 0.838; in assay [3] it was -0.0613; in assay [4] it was 0.855; in assay [5], 0.779; in [6], 0.613. Further, the composite z-score in the assay with Lefty1 was found to be 1.04; in [8], 0.793. In addition, the figures for the z-score in [7] and in assay [9] were -0.564 and 0.497 (inactive), respectively.

Regarding `O=C1CCCC=C1C(O)COCc1ccccc1` (stereo not given), the composite z-score is 0.195 in assay [1]; -1.33 in assay [2]; 0.0944 in assay [3]; 0.772 in assay [4]; 0.124 in assay [5]; 0.236 in assay [6]. For the same molecule, the composite z-score is 0.295 with Lefty1 and -0.0439 in [8]. Also, the figures for the z-score in assay [7] and in assay [9] were -0.68 and 0.345 (inactive), respectively.

With `O=C(NCCC[N+]1=CC=NC1c1ccccc1)N1CCCc2nc(-c3ccc(Br)cc3)ccc21` (stereo not given), the composite z-score in assay [1] was 0.862; in assay [2] it was -0.493; in [3], 0.183; in assay [4] it was 0.692; in assay [5], 0.733; in assay [6] it was 0.208. For the same molecule, the results for the composite z-score (with Lefty1; in assay [8]) were 0.27 and -0.471, respectively. Also, the z-score is 1.76 in assay [7] and 0.395 (inactive) in [9].

As for `CCOC(=O)[C@H](Cc1ccccc1)NC(=O)CCC1CC(OC(=O)NCCc2ccc(F)cc2)CC2(CCCC(COC(=O)NCCC(C)C)O2)O1` (stereo not given in full), the composite z-score in assay [1] was 1.05; in assay [2] it was 1.12; in assay [3] it was 0.156; in assay [4], 0.871; in [5], 0.967; in assay [6], 1.02. For the same molecule, the composite z-score came to 0.743 in the assay on Lefty1 and 0.381 in [8]. Besides, the z-score in [7] was 0.833; in assay [9] it was 0.553 (inactive).

As to `COC(=O)C1=C(C)N(Cc2ccccc2)C2=C3C(=O)OCC[C@@H]3[C@@](O)(C(=O)OC)C(=O)N2[C@@H]1c1ccccc1`, the composite z-score in assay [1] turned out to be 0.0356; in [2], 0.0787; in assay [3] it was 0.19; in [4] it was 0.332; in assay [5], 0.384; in assay [6], 0.402. For the same molecule, the composite z-score came out at 0.836 in the assay with Lefty1 and 0.0974 in assay [8]. The z-score was 1.48 in assay [7] and -0.653 (inactive) in assay [9].

Turning to `COc1ccc(COC(=O)NN=C2C[C@@H](O)[C@@H](O)[C@@H]3[C@@H]4C(=O)N(C[C@@H]5CCCO5)C(=O)[C@@H]4CC[C@H]23)cc1`, the composite z-score in assay [1] was -0.156; in [2], -0.309; in [3], 0.0444; in [4], -0.269; in assay [5] it was -1.13; in assay [6] it was -0.902. In addition, the figures for the composite z-score (with Lefty1; in assay [8]) were -1.1 and 0.128, respectively. The figures for the z-score in assay [7] and in assay [9] were -0.252 and 0.917 (inactive), respectively.

Turning to `O=C1[C@H]2[C@H]3[C@H](O)[C@H](O)CC(=NO[C@@H]4O[C@H](CO)[C@@H](O)[C@H](O)[C@H]4O)[C@H]3CC[C@H]2C(=O)N1c1ccc(F)cc1F`, the composite z-score in assay [1] is -1.26; in assay [2], -0.162; in assay [3], 0.633; in assay [4] it was 0.192; in assay [5], -1.22; in [6], 0.502. The composite z-score with Lefty1 is -0.152; in assay [8] it was -0.052. Also, the z-score in assay [7] was -0.352; in assay [9], 1.42 (inactive).

Consider `CC(C)[C@@H](OCc1ccccc1)[C@H](C)C=NO[C@@H](C)c1cn([C@H](CO)Cc2ccccc2)nn1`, for which the composite z-score is 0.08 in [1]; -0.147 in [2]; -0.0232 in assay [3]; -0.157 in assay [4]; -0.0854 in assay [5]; 0.346 in assay [6]. For the same molecule, the figures for the composite z-score (in the assay with Lefty1; in [8]) were 0.249 and 0.0578, respectively. Further, the z-score was -1.02 in assay [7] and -0.197 (inactive) in [9].
